Assay outcomes from PubChem BioAssay.
VLA-4 inh = inhibition in human VLA-4 binding assay, primary screen, VLA-4 allosteric modulator project, MLPCN library, flow cytometry, VLA-4 expressing cells; inhibition, % (about 7 µM as worked out from the volumes in the protocol); Integrin alpha-4 (Homo sapiens), P13612; ligand binding flow cytometry; hit rate 0.2% among 330,000; in the data active = inhibition above about 50%
Target sequence (P13612 whole entry, looked up): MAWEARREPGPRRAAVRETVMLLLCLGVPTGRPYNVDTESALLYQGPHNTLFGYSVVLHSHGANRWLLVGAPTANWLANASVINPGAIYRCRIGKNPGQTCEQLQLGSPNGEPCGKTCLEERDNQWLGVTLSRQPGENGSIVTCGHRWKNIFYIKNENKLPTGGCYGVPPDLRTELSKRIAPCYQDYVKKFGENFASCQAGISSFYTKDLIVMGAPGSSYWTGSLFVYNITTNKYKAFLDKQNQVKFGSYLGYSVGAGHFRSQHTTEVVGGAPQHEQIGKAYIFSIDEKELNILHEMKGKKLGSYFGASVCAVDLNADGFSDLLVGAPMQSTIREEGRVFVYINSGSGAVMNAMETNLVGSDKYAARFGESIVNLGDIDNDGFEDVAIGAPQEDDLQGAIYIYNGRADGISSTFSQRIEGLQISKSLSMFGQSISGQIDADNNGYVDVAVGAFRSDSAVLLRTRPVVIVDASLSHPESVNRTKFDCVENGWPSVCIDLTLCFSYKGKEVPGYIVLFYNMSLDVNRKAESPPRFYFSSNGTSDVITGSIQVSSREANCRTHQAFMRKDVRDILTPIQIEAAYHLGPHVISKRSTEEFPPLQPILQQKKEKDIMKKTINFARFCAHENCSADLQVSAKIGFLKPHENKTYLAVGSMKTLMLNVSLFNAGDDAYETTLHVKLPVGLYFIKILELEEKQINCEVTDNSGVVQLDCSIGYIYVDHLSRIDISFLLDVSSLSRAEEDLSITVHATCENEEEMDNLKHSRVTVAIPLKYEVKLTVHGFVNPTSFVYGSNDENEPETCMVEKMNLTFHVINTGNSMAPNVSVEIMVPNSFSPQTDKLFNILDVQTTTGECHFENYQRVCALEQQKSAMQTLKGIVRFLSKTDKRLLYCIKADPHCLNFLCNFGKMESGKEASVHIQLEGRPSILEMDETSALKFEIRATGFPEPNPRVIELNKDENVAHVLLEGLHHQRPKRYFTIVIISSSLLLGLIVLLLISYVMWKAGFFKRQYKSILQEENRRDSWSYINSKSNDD
A3A deaminase = APOBEC3A ssDNA deaminase inhibitors, primary screen, selectivity assay for APOBEC3G inhibitor project, biochemical, FAM/TAMRA oligo cleavage fluorescence | inhibition, % at 20 µM | hit rate 0.41% among 330,000 | recombinant A3A, FAM/TAMRA ssDNA deamination fluorescence | DNA dC->dU-editing enzyme APOBEC-3A (Homo sapiens), P31941;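 active = at least 40% inhibition at 20 µM here, with at most 30% in a related deaminase screen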;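 note: plate controls were A3A with DMSO for no effect and wells lacking A3A enzyme for full effect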
A3G deaminase = APOBEC3G DNA deaminase inhibitors, primary screen, biochemical, fluorescence, single-stranded DNA substrate, uHTS | DNA dC->dU-editing enzyme APOBEC-3G (Homo sapiens), Q9HC16 | recombinant A3G, ssDNA deamination FAM/TAMRA fluorescence | inhibition, % at 20 µM | hit rate 0.28% among 330,000 | AID 493012, 2011;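 active = inhibition of at least 40% at 20 µM, with no more than 30% in the related APOBEC3A deaminase screen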;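 note: plate controls were DMSO wells with A3G for no effect and wells lacking A3G enzyme for full effect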
GRK2 inh = compounds blocking aptamer binding on GRK2 – biochemical, human GRK2, bead flow cytometry, HTS, primary screen | Beta-adrenergic receptor kinase 1 (Homo sapiens), P25098 | FAM-aptamer displacement from GRK2 | inhibition of aptamer binding, % at 10 µM | hit rate 0.59% among 330,000 | AID 488847, 2010;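 active = inhibition of aptamer binding above 40%, roughly 3 SD of noise, on plates passing a quality check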;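 note: median bead fluorescence of bound FAM aptamer so fluorescent compounds give negative values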
GRK2 CP1 = GRK2 aptamer-displacing inhibitors, retest, confirmation, biochemical, cherry pick 1, bead flow cytometry | AID 504451, 2011 | hit rate 4% among 2,000 | bead-bound GRK2, FAM-aptamer displacement | aptamer displacement, % at 10 µM | shares compounds with GRK2 inh;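 active = aptamer displacement above 40%, near three times the noise of non-fluorescent compounds, on plates passing quality checks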;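 note: negative values mostly reflect intrinsic compound fluorescence rather than true enhancement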
FAM quench CP1 = aptamer fluorescence quenching in GRK2 counter-screen; fluorescence response (% of DMSO), % at 10 µM; Carboxyfluorescein RNA aptamer on beads, flow cytometry quenching; stronger effect = lower value; AID 504580; shares compounds with GRK2 inh; 2,000 tested, under 10 active;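 active = compounds that quench the bead-bound fluorescent RNA probe, cutting fluorescence to under half of the solvent control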;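 note: counterscreen run without GRK2 so only probe quenching by compound is measured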
GRK2 confirm 2 = GRK2 aptamer-displacing inhibitors, hit retest, confirmation, biochemical, cherry pick 2, bead flow cytometry; shares compounds with GRK2 inh; AID 504782, 2011; bead-bound GRK2, FAM-aptamer displacement; inhibition of aptamer binding, % at 10 µM; 360 tested, under 10 active;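 active = inhibition of aptamer binding above 40%, about triple the noise seen with nonglowing compounds, on plates passing quality control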;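 note: negative values mostly come from compounds that fluoresce themselves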
FAM quench SP = aptamer fluorescence quenching in GRK2 counter-screen; shares compounds with GRK2 inh; carboxyfluorescein RNA aptamer beads, flow cytometry quenching; stronger effect = lower value; fluorescence response vs DMSO, % at 10 µM; 360 tested, under 10 active; AID 588494;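 active = response vs DMSO under 50%, meaning signal dropped by over half, treated as fluorescence quencher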;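 note: labelled aptamer on streptavidin beads without GRK2 as a quench counter-screen; 100% = bead fluorescence of DMSO wells and lower means quenching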
Numbers without * were called inactive; . = no result given. The list is not random: actives were taken first. Their share in the collection is about 1.4%.

SMILES	VLA-4 inh	A3A deaminase	A3G deaminase	GRK2 inh	GRK2 CP1	FAM quench CP1	others
COc1cc(/C=C(\NC(C)=O)C(=O)N2CCCCC2)ccc1OC(C)=O	8.8	1.4	-5.7	3.0	.	.
O=C(CCc1ccccc1F)N1CCN(c2ccc(C(F)(F)F)cn2)CC1	3.5	-1.6	-8.5	1.0	.	.
O=C(NCC1CCCO1)c1cn(Cc2ccccc2)nc1-c1ccc(Cl)cc1 (stereo not drawn)	19.4	-3.6	-2.9	45.0*	1.1	98.2
CCCOc1ccc(CN(CCO)CCO)cc1[N+](=O)[O-]	-6.8	3.1	-6.1	0.0	.	.
Cc1nc2ccc(-c3nc4ccc(N)cc4[nH]3)cc2[nH]1	-3.4	-3.8	-14.2	88.0*	-25.1	102.3
CCn1c(=O)c2cc(C(=O)NCCC(C)C)sc2c2ccccc21	6.2	-5.5	-7.4	51.0*	.	95.3
CCCN(C(=O)c1ccc(N2CCCC2=O)cc1)c1c(N)n(Cc2ccccc2)c(=O)[nH]c1=O	0.3	8.6	-4.5	4.0	-7.7	101.0
N/C(=N\OC(=O)/C=C/c1ccccc1Cl)c1cccnc1	-3.6	2.7	1.3	75.0*	-21.7	97.5
COc1ccc(-c2cccc(C3CC=CC4C3C(=O)N(Cc3ccccc3)C4c3cc(C)ccc3F)c2)cc1 (stereo not drawn)	.	-1.8	-8.6	.	.	.
CC(C)Cn1cc(C(=O)NCC2CCCO2)c2c3ccccc3n(C)c2c1=O (stereo not drawn)	.	-1.5	-2.2	0.0	.	.
O=C(O)c1c2c(nc3ccc(S(=O)(=O)N4CCC(C(=O)N5CCCCC5)CC4)cc13)CCCC2	-2.3	1.8	1.9	84.0*	-1.2	97.7
COCCSc1nnc(NC(=O)CCS(=O)(=O)c2ccccc2)s1	-8.1	-5.5	-5.1	0.0	0.3	100.2
CC(NC(=O)c1cccc(S(=O)(=O)N2CCN(C)CC2)c1)c1ccc(Cl)cc1Cl (stereo not drawn)	-1.4	11.1	-7.5	75.0*	-3.4	96.7
O=C(CCNC(=O)c1ccco1)Nc1ccc(C(F)(F)F)cc1	7.8	4.5	-0.9	1.0	.	.
COC(=O)c1[nH]c2ccc(C)cc2c1NC(=O)CN1CCCc2ccccc21	-13.4	5.7	-5.9	89.0*	-6.2	118.3
CN(C(=O)c1cccc(C#N)c1)c1nnc(-c2ccncc2)s1	.	.	.	.	-0.1	106.7
C=CCn1c(Sc2nncn2C)nc2c1c(=O)[nH]c(=O)n2C	8.4	13.5	-4.4	0.0	.	.
CC1CCCC(NC(=O)CSc2ccc(F)cc2)C1C (stereo not drawn)	-0.9	-0.4	-5.7	1.0	.	.
Cc1oc(-c2ccccc2Cl)nc1CS(=O)(=O)CC(=O)NCCc1ccccc1	-20.5	-5.3	-7.1	1.0	.	.
Cc1ccc(C)c(OCc2cc(C(=O)NC(c3ccccn3)C(F)(F)F)no2)c1 (stereo not drawn)	11.6	1.0	0.5	0.0	.	.
Cc1cccc(-c2n[nH]c(=S)n2/N=C/c2cccs2)c1	1.2	-4.7	17.2	4.0	.	.
O=C(Cn1cc(C(=O)c2cccs2)c2ccccc21)NCc1ccc2c(c1)OCO2	2.4	-2.5	0.5	69.0*	-1.6	99.5
O=C(NCc1ccccc1)Nc1cccn(Cc2ccccc2)c1=O	4.2	-1.4	-3.1	57.0*	.	.	GRK2 confirm 2=5.8;FAM quench SP=101.0
COc1ccccc1-c1nc(SCC(=O)N2CCOCC2)n[nH]1	10.1	-2.2	-6.7	0.0	.	.
O=C(Nc1ccc2oc(-c3cccnc3)nc2c1)c1ccc2c(c1)OCCO2	4.0	0.8	-6.9	60.0*	7.2	96.4
SMILES	VLA-4 inh	A3A deaminase	A3G deaminase	GRK2 inh	GRK2 CP1	FAM quench CP1	others
O=c1[nH]c(CS(=O)(=O)c2ccccc2)nc2ccccc12	22.6	0.7	-5.1	2.0	.	.
CC(C)(O)C#CC#CCN1CCOCC1	14.4	-2.9	-8.7	1.0	.	.
CCOc1cc(N2CCOCC2)c(OCC)cc1NC(=O)c1ccc(OC)c(S(=O)(=O)N2CCOCC2)c1	5.3	-2.3	-5.6	1.0	-1.2	105.0
COC(=O)c1ccsc1NC(=O)CCS(=O)(=O)c1ccccc1	-14.4	-0.5	14.7	3.0	.	.
CC(CNc1nc2ccccc2n2cnnc12)c1ccccc1 (stereo not drawn)	5.0	-2.6	-4.2	42.0*	-2.9	103.0
CC(C)Oc1cccc(C(=O)C2CCCN(Cc3cnc(N4CCOCC4)s3)C2)c1 (stereo not drawn)	-1.9	6.9	-1.9	53.0*	-2.5	94.7
CCc1ccc(NC(=O)NCc2ccc3c(c2)OCO3)cc1	-5.6	-0.3	-7.3	4.0	.	.
CC1CCCCN1S(=O)(=O)c1ccc(-n2cnnn2)cc1 (stereo not drawn)	-3.9	-4.0	-9.7	0.0	.	.
CCCc1cnc(N2CCN(C(=O)c3ccc(F)cc3)CC2)nc1	2.7	-1.3	5.6	2.0	.	.
O=C(/C=C/c1ccco1)Nc1ccc(-c2nc3ccccc3[nH]2)cc1	16.9	.	.	49.0*	-1.1	123.8
Cc1cc(C)n(C(=O)c2ccc(NC(=O)C3CC3)cc2)n1	1.2	-2.4	-5.2	0.0	.	.
Cc1nnc2sc(SCc3ccc(Br)cc3)nn2c1=O	12.9	-6.1	-4.3	0.0	.	.
O=C1N(c2ccccc2C(F)(F)F)O[C@@]1(c1ccccc1)C1CCCCC1	22.3	-0.9	-4.2	15.0	.	.
O=C(/C=C/c1ccco1)NCc1ccco1	5.1	44.9	39.1	60.0*	0.3	93.5
Cc1ccc(CSc2ccc(-c3ccc4c(c3)OCO4)nn2)cc1	-9.8	1.0	4.2	3.0	.	.
COCCNC(=O)c1onc(CS(=O)(=O)c2cc(C)cc(C)c2)c1C(=O)NCCOC	.	2.8	-0.3	.	.	.
Nc1nn(-c2ccccc2)c2ccc([N+](=O)[O-])cc12	5.7	-4.9	-5.2	75.0*	2.2	85.5
O=C(CCCc1ccccc1)Nc1nncs1	3.2	-13.0	-4.1	0.0	.	.
Cc1cc(CNC(=O)CC2C(=O)NCCN2Cc2ccccc2)nn1C (stereo not drawn)	14.9	-6.6	-10.8	0.0	.	.
